This passage reports Potency results from PubChem BioAssay (NCATS).

A short description of test [1]: qHTS of pediatric cancer cell lines to identify multiple opportunities for drug repurposing: Primary screen for SK-N-MC cells (AID 1347093). Note: potency is the fitted concentration of half-maximal effect. Summed up: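 Metabolically active cells were quantified by ATP-dependent luminescence (CellTiter-Glo, 15 min at room temperature) following 48 h treatment. Cells had been plated at 500-1,000 per well and settled for 5 h beforehand.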
On the technique in general: qHTS replaces the single test concentration by a dilution series.

A short description of test [2]: qHTS of pediatric cancer cell lines to identify multiple opportunities for drug repurposing: Primary screen for U-2 OS cells (AID 1347096). Note: nearly all actives have a fitted effect of over 50% in size. Summed up:
(§1)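 Viability after 48 h compound treatment at 37C, 500-1,000 cells/well, read as ATP luminescence with CellTiter-Glo. Primary screens used 11-point (MIPE, 0.78 nM-46 µM) or 8-point (NPC, 0.59 nM-46 µM) final concentrations; follow-up screens used 11-point dilutions.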

Test [3] in a line: qHTS of pediatric cancer cell lines to identify multiple opportunities for drug repurposing: Primary screen for LAN-5 cells (AID 1347100). Note: potency is the fitted concentration of half-maximal effect. Summed up: as §1
Test [4] is described as follows: qHTS of pediatric cancer cell lines to identify multiple opportunities for drug repurposing: Primary screen for BT-12 cells (AID 1347101). Note: nearly all actives have a fitted effect of over 25% in size. Note: potency is the fitted concentration of half-maximal effect. Summed up:
(§2)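 Cells (500-1,000/well) rested 5 h, then received compounds for 48 h; metabolically active cells were measured by CellTiter-Glo luminescence. Final concentrations spanned up to 46 µM (MIPE, 11-point) or 0.59 nM-46 µM (NPC, 8-point) in primary screens, 11-point in follow-ups.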

Test [5] in a line: qHTS of pediatric cancer cell lines to identify multiple opportunities for drug repurposing: Primary screen for Rh18 cells (AID 1347102). Note: nearly all actives have a fitted effect of over 65% in size. Summed up: as §1
The nature of test [6]: qHTS of pediatric cancer cell lines to identify multiple opportunities for drug repurposing: Primary screen for NB-EBc1 cells (AID 1347095). Note: potency is the fitted concentration of half-maximal effect. Summed up:
(§3)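 Primary screen of approved and investigational compounds on cells in growth media at 37 degrees C, 5% CO2. MIPE set at 11-point and NPC set at 8-point dilutions; viability scored by ATP-based luminescence at 48 hours.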

Test [7] can be described thus: qHTS of pediatric cancer cell lines to identify multiple opportunities for drug repurposing: Primary screen for Saos-2 cells (AID 1347097). Note: nearly all actives have a fitted effect of over 40% in size. Note: potency is the fitted concentration of half-maximal effect. Summed up:
as §3

A short description of test [8]: qHTS of pediatric cancer cell lines to identify multiple opportunities for drug repurposing: Primary screen for SK-N-SH cells (AID 1347098). Note: nearly all actives have a fitted effect of over 65% in size. Note: potency is the fitted concentration of half-maximal effect. Summed up:
as §2

Test [9] can be described thus: qHTS of pediatric cancer cell lines to identify multiple opportunities for drug repurposing: Primary screen for NB1643 cells (AID 1347099). Note: nearly all actives have a fitted effect of over 50% in size. Note: potency is the fitted concentration of half-maximal effect. Summed up: as §3
Test [10] is described as follows: qHTS of pediatric cancer cell lines to identify multiple opportunities for drug repurposing: Primary screen for BT-37 cells (AID 1347094). Note: series mostly up to about 57 µM. Summed up:
as §3

Structures are written as SMILES. Records with an inconclusive call do not appear. Activity calls are given as the source filed them. Calls come from the whole dose curve; as a rule, active = well fitted curve in the direction sought with a large enough effect; inconclusive = small, poorly fitted or top-dose-only effect, or another doubt; inactive = no such curve, though single readings can be large; an effect the other way counts as inactive or inconclusive.

With `Clc1ccc(C(c2ccc(Cl)cc2)C(Cl)(Cl)Cl)cc1`, in test [1], the Potency was 5.31 µM (active). The Potency entry in test [2], in test [3], in [4] and in test [5] was “inactive” throughout.

For `NNc1ccccc1`, the Potency result in test [1], in test [6], in test [2], in test [7], in [8] and in test [9] was “inactive” throughout. The Potency entry in test [4] and in test [5] was “inactive” in each case.

With `CCC(C)C(C)(COC(N)=O)COC(N)=O` (configuration not stated), the Potency entry in test [10], in [6], in [2], in [7], in [8] and in [3] was “inactive” in each case. In addition, the Potency result in test [4] and in test [5] was “inactive” in each case.

In the case of `COc1cccc([C@@]2(O)CCCC[C@@H]2CN(C)C)c1`, the Potency result in test [1], in test [6], in [2], in [7], in test [8] and in [3] was “inactive” throughout. In addition, the Potency result in test [4] and in test [5] was “inactive” each time.

Take `O=C1c2ccccc2C(=O)C1C(=O)C(c1ccccc1)c1ccccc1`: the Potency result in test [10], in [2], in [8] and in [4] was “inactive” each time.

`CC(C)(N)Cc1ccccc1Cl`: the Potency result in [6], in [2], in test [7], in test [8], in test [9] and in test [3] was “inactive” each time. Further, the Potency entry in test [4] and in [5] was “inactive” in each case.

As to `COc1cccc(C(=O)CCN[C@@H](C)[C@H](O)c2ccccc2)c1`, the Potency entry in test [2], in test [4] and in test [5] was “inactive” each time. Moreover, in test [8], the Potency was 30.7 µM (active).

For `CC(C)(C)NCC(O)c1ccccc1Cl` (configuration not stated), the Potency entry in test [10], in [6], in test [2], in test [7], in [9] and in test [3] was “inactive” throughout. Also, the Potency entry in test [4] and in test [5] was “inactive” in each case.

Turning to `O=C1c2ccccc2C(=O)c2ccccc21`, the Potency result in [10], in test [6], in [2], in test [7], in test [8] and in test [3] was “inactive” in each case. Also, the Potency entry in [4] and in test [5] was “inactive” throughout.

For the molecule `CCCCCCCCCC(=O)O[C@H]1CC[C@H]2[C@@H]3CCC4=CC(=O)CC[C@@H]4[C@H]3CC[C@]12C`, the Potency entry in test [10], in [6], in test [2], in test [7], in test [9] and in test [3] was “inactive” each time. Further, in test [4], the Potency entry is “inactive”.

Turning to `C=CCN1C[C@H](C)N([C@H](c2ccc(C(=O)N(CC)CC)cc2)c2cccc(OC)c2)C[C@H]1C`, the Potency result in test [6], in test [2], in [7], in [8], in test [9] and in [3] was “inactive” in each case. Moreover, the Potency entry in test [4] and in [5] was “inactive” throughout.

For the molecule `O=C(Nc1ccc(Br)cc1)c1cc(Br)cc(Br)c1O`, the Potency is 34.4 µM (active) in test [8], 9.44 µM (active) in test [9] and 27.6 µM (active) in test [4]. In addition, in test [5], the Potency entry was “inactive”.

For `C[C@]12CC[C@@H]3c4ccc(OC(=O)N(CCCl)CCCl)cc4CC[C@H]3[C@@H]1CC[C@@H]2O`, the Potency result in [2], in test [8], in test [3], in test [4] and in [5] was “inactive” throughout.

Regarding `CC(C)c1c(CN(C)C(C)Cc2ccccc2)n(C)n(-c2ccccc2)c1=O` (configuration not stated), the Potency result in [6], in test [2], in test [7], in test [8], in test [3] and in test [5] was “inactive” in each case.

`CCN[C@@H](C)Cc1ccccc1`: the Potency result in [6], in test [2], in [7], in [8], in test [3] and in [4] was “inactive” throughout. Besides, in test [5], the Potency entry is “inactive”.

As for `C[C@]12CC[C@H]3[C@@H](CCC4=CC(=O)CC[C@@H]43)[C@@H]1CC[C@@H]2OC(=O)CCc1ccco1`, the Potency result in test [10], in test [6], in test [2], in test [8], in test [9] and in test [3] was “inactive” each time. For the same molecule, the Potency entry in test [4] was “inactive”.

For the molecule `O=c1oc2ccccc2c(O)c1Cc1c(O)c2ccccc2oc1=O`, in test [6], the Potency was 15 µM (active). Also, the Potency result in [2], in test [7], in test [8], in test [9], in test [3] and in [4] was “inactive” in each case.

With `CN1C(=O)NC(=O)C(C)(C2=CCCCC2)C1=O` (configuration not stated), the Potency result in [6], in test [2], in [7], in test [8], in test [9] and in test [3] was “inactive” in each case. The Potency result in test [4] and in [5] was “inactive” each time.

With `CCCCC/C=C\C/C=C\C/C=C\C/C=C\CCCC(=O)NCC(=O)O`, the Potency result in test [2], in test [8], in test [3], in [4] and in [5] was “inactive” in each case.

Take `CC(C)NC(C)C`: the Potency entry in test [6], in test [2], in test [7], in test [8], in [9] and in [3] was “inactive” in each case. Further, the Potency result in test [4] and in [5] was “inactive” in each case.

`COc1cc(CCN)cc(OC)c1OC`: the Potency result in test [10], in test [6], in [2], in test [7], in [3] and in test [4] was “inactive” throughout. In test [5], the Potency result was “inactive”.

On to `CC(Cc1ccccc1)NCCn1cnc2c1c(=O)n(C)c(=O)n2C` (configuration not stated), for which the Potency entry in [10], in test [6], in [2], in test [7], in [8] and in test [3] was “inactive” each time. Besides, the Potency result in [5] was “inactive”.

`CCC1(CC)C(=O)C=CNC1=O`: the Potency entry in [10], in test [6], in test [2], in [7], in test [8] and in [3] was “inactive” each time. For the same molecule, the Potency entry in [4] and in test [5] was “inactive” each time.

With `CN1CC[C@]23c4c5ccc(O)c4O[C@H]2[C@@H](O)C=C[C@H]3[C@H]1C5`, the Potency entry in test [10], in test [6], in test [2] and in [3] was “inactive” each time.

`CC(Cc1ccccc1)N(C)Cc1ccco1` (configuration not stated): the Potency result in [6], in test [2], in test [7], in [8], in test [9] and in test [3] was “inactive” throughout. For the same molecule, the Potency entry in test [4] and in test [5] was “inactive” in each case.

For the molecule `c1ccc2c(c1)sc1ccccc12`, the Potency entry in test [10], in test [6], in test [2], in test [8], in test [9] and in test [3] was “inactive” each time. In addition, the Potency result in test [4] and in test [5] was “inactive” in each case.

For the molecule `CCCN(CCC)C(=O)Cc1c(-c2ccc(Cl)cc2)nc2ccc(Cl)cn12`, the Potency result in test [6], in test [2], in test [7], in test [8], in test [3] and in [5] was “inactive” each time.

In the case of `C[C@]12CC[C@H]3[C@@H](CCC4=CC(=O)CC[C@@H]43)[C@@H]1CC[C@@H]2OC(=O)CCC1CCCCC1`, the Potency result in [2], in [8], in test [4] and in [5] was “inactive” throughout.

As for `C=C(C)[C@H]1CN[C@H](C(=O)O)[C@H]1CC(=O)O`, the Potency entry in [6], in [2], in [7], in [8], in test [9] and in test [3] was “inactive” throughout. The Potency result in test [4] and in test [5] was “inactive” in each case.

As to `C[C@]12Cc3cn[nH]c3C[C@@H]1CC[C@@H]1[C@@H]2CC[C@@]2(C)[C@H]1CC[C@]2(C)O`, the Potency result in test [10] and in test [4] was “inactive” throughout. Besides, the Potency in test [7] is 26.6 µM (active).

For the molecule `O=c1c(C2CC(c3ccc(-c4ccc(Br)cc4)cc3)Cc3ccccc32)c(O)sc2ccccc12` (configuration not stated), the figures for the Potency in test [6], in test [9] and in test [3] were 7.5 µM (active), 10.6 µM (active) and 10.6 µM (active), respectively. The Potency entry in test [2] is “inactive”.

Turning to `COP(=S)(OC)SCN1C(=O)c2ccccc2C1=O`, the Potency entry in [10], in test [6], in test [2], in test [8], in test [3] and in test [4] was “inactive” each time. The Potency entry in test [5] is “inactive”.

With `CCN(CC)C(=O)[C@@H]1C=C2c3cccc4[nH]cc(c34)C[C@H]2N(C)C1`, the Potency entry in [2], in [9], in [4] and in [5] was “inactive” each time. Besides, the Potency in test [3] was 71.3 µM (active).
